Screens as filed in PubChem.
CYP2C9 activ = increases human cytochrome P450 2C9 activity | activation factor at 5 µM | 96,000 tested, 1.4% active | recombinant CYP2C9, luciferin-H conversion, luminescence; active compounds read high; factor 1 = untreated enzyme, 0 = blocked | AID 1024 | P11712;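 active = activation factor of 2 or more for CYP2C9 at a 5 µM dose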;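 also: 0 = sulfaphenazole-blocked wells and 1 = vehicle-only wells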
Target sequence (P11712 whole entry, looked up): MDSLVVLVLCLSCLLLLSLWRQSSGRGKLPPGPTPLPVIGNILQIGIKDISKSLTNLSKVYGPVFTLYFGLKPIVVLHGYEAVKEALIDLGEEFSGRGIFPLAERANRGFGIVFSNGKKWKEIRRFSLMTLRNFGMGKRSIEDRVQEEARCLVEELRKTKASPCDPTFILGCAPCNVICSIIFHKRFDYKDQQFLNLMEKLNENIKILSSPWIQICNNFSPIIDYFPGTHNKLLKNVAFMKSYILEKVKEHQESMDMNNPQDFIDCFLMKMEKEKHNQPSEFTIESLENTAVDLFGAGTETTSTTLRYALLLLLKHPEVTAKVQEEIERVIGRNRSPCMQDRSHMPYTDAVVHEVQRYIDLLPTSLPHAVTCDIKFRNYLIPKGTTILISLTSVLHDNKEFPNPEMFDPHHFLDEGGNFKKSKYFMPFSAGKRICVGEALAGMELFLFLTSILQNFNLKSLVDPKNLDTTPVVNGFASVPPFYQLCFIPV
CD11b adhes inh = CD11b/CD18-fibrinogen binding inhibition | K562 CD11b/CD18 adhesion to fibrinogen, ATPlite luminescence; Mn2+ added to activate the integrin | P05107+P11215 | inhibition, % at 10 µM | 93,000 tested, 0.54% active;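 active = primary inhibition of 50% or more at 10 µM, then 40% or more on retest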
CYP2C19 inhib = inhibitors of human CYP2C19; P33261; CYP2C19 Supersomes, luciferin-H EGE luminescence, 30 min; inhibition, % at 5 µM; 96,000 tested, 21% active; AID 778;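 active = CYP2C19 inhibition above a set limit at 5 µM in the primary screen, cut at about 50% in these data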;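 also: plate controls were negative control wells for no effect and 2.5 mM tranylcypromine positive control for full effect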
CYP2C19 act = activators of human cytochrome P450 2C19; recombinant CYP2C19, luciferin-H EGE luminescence; active compounds read high; 0 = fully inhibited enzyme, 1 = untreated enzyme; P33261; activation factor at 5 µM; 96,000 tested, under 10 active;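 active = activation factor of at least 2 at 5 µM in the primary screen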;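 also: 0 = wells with 2.5 mM tranylcypromine and 1 = vehicle-only wells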
CD11b adhes enh = CD11b/CD18-fibrinogen binding enhancement. P05107+P11215. K562 CD11b/CD18 adhesion to fibrinogen, ATPlite luminescence. activation, % at 10 µM. 93,000 tested, 0.07% active;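 active = 10 µM primary screen giving 50% or more activity, confirmed by 40% or more on retest at that dose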
CYP2C9 inh = human CYP2C9 inhibition; P11712; CYP2C9 Supersomes, luciferin-H conversion, luminescence; inhibition, % at 5 µM; 96,000 tested, 20% active; AID 777;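 active = blocking of liver enzyme CYP2C9 beyond about 50% at 5 µM, limit read from the data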
* = called active by the depositor; . = no result given. Hits are enriched below; roughly 28% of the tested compounds scored in any of these assays.

SMILES	CYP2C9 activ	CD11b adhes inh	CYP2C19 inhib	CYP2C19 act	CD11b adhes enh	CYP2C9 inh
COc1cc2c(cc1OC)C(c1ccc3c(c1)OCO3)CC(=O)N2 (stereo not given)	0.7	-16.5	45.3	0.5	-4.1	31.8
CCn1c(COc2ccc(C)cc2)nnc1SCC(=O)C(C)(C)C	0.5	-1.2	49.7	0.5	-2.4	51.1*
CC(=O)Nc1ccc(S(=O)(=O)N2CCCN(S(=O)(=O)c3ccc(NC(C)=O)cc3)CC2)cc1	0.4	-4.4	30.1	0.7	2.7	61.2*
CCOc1ccc(NS(=O)(=O)c2ccc(NS(=O)(=O)c3ccc(SC)cc3)cc2)cc1	0.1	29.9	34.9	0.7	-3.6	86.8*
CCCCCCCCCOC(=O)C[n+]1csc(CCO)c1C	0.9	-38.6	76.4*	0.2	-0.4	6.8
CCC(Sc1nc(N)cc(N)n1)C(=O)O (stereo not given)	1.1	0.0	-9.3	1.1	7.5	-7.2
O=C(COC(=O)c1cnccn1)c1ccc(Br)cc1	1	-0.1	11.5	0.9	-5.5	1.8
COc1cccc(C2C(C#N)=C(N)OC3=C2C(=O)CC(c2ccco2)C3)c1OCc1ccc(F)cc1 (stereo not given)	0.1	.	79.5*	0.2	.	89.3*
CCc1nnc(NC(=O)c2ccc(-c3cccc(C(F)(F)F)c3)o2)s1	0.9	-4.3	34.4	0.7	-4.1	6.8
N#Cc1nc(COc2ccc(Br)cc2)oc1N1CCCCCC1	0.6	-1.9	21.3	0.8	0.9	41.8
O=C(CSc1nccn1-c1ccccc1)Nc1ccc2c(c1)OCO2	0.3	-20.9	87.1*	0.1	-0.5	73.8*
COC(=O)c1ccc(CSc2nc3c(c(=O)n2-c2ccc(Br)cc2)SCC3)o1	0.1	1.8	90.4*	0.1	3.7	92.0*
CCS(=O)(=O)N1CCCC(C(=O)NCCN(C)Cc2ccccc2)C1 (stereo not given)	1	.	-0.8	1	.	-0.3
COC(=O)c1[nH]c2ccccc2c1NS(=O)(=O)c1ccc(F)c(C)c1	0.5	-10.9	93.3*	0.1	-0.3	48.5
COc1ccc(C(C)=O)cc1COC(=O)c1cc(C)oc1C	0.3	0.6	60.6*	0.4	-0.5	65.8*
CCCCn1c(SCC(=O)c2ccc3c(c2)OCCO3)nnc1-c1ccco1	0.4	-2.8	48.5	0.5	-3.2	56.5*
O=C1c2ccccc2C(=O)C1Cc1cccc2ccccc12	0.3	16.2	30.6	0.7	-3.6	66.5*
CCOC(=O)N1CCN(c2ncnc3nc[nH]c23)CC1	1	-3.1	8.8	0.9	-3.7	1.0
Cc1cc(NC(=O)CN2C(=O)NC3(CCC(C)CC3)C2=O)no1 (stereo not given)	.	-7.0	.	.	-2.6	.
CCC(CC)C(=O)c1c[nH]c(C(=O)NCC2CCCO2)c1 (stereo not given)	1	1.4	0.8	1	3.9	1.2
Cc1nn(-c2ccccc2)c2c1C(c1ccncc1)C(C#N)=C(N)O2 (stereo not given)	0.3	-2.6	58.9*	0.4	-4.0	65.5*
Cc1ccccc1-c1nnc(SCC(=O)Nc2ccc(Cl)cc2)n1N	0.3	4.6	54.1*	0.5	0.7	70.1*
CCc1c(C)nc2cc(-c3ccc(OC)c(OC)c3)nn2c1NCC1CC1	0.6	3.9	27.7	0.7	-3.3	44.5
CC(C)c1cc(C(=O)NNC(=S)NCc2ccco2)c(O)c(C(C)C)c1	.	104.4	.	.	-9.7	.
Cc1ccc(NCCc2ccc(C)nc2)cc1	0.8	-0.8	96.3*	0	-2.3	22.4
SMILES	CYP2C9 activ	CD11b adhes inh	CYP2C19 inhib	CYP2C19 act	CD11b adhes enh	CYP2C9 inh
CCn1c(SCC(=O)c2ccc3c(c2)OCCO3)nnc1C(C)C	0.9	-8.0	94.3*	0.1	5.1	11.4
O=C(CNC(=O)c1cccs1)NC1=NCCS1	1	-0.1	10.7	0.9	3.6	-3.4
CCOc1cc(N2CCOCC2)c(OCC)cc1NC(=O)CSc1cccc[n+]1[O-]	0.7	.	2.5	1	.	33.3
Nc1nc(NCc2ccccc2)nc(Nc2cccc(F)c2)c1[N+](=O)[O-]	.	.	-6.0	1.1	.	.
Cc1cc(C)cc(NC(=O)N2CCCC2C(=O)Nc2ccc(-n3cnnn3)c(C)c2)c1 (stereo not given)	0.9	.	96.5*	0	.	10.3
Cc1nn(-c2ccc(F)cc2)c(Cl)c1/C=C(\CC(=O)O)c1nc2ccccc2s1	0.8	.	-12.1	1.1	.	17.3
Cc1c(C(C)O)nnn1-c1nonc1N (stereo not given)	0.9	-4.1	5.3	0.9	-3.0	7.1
COC(=O)CN(c1cc(OC)ccc1OC)S(=O)(=O)c1ccc(OC)c(OC)c1	0.4	-16.8	95.3*	0	-1.5	63.2*
CCN1CCCc2cc(CN(CCN3CCOCC3)C(=O)Nc3ccc(C)c(C)c3)ccc21	0.5	-30.1	56.7*	0.4	0.4	47.8
CCn1c(COc2ccc(C)cc2)nnc1SCC(=O)Nc1cc(OC)ccc1OC	0.5	6.1	89.5*	0.1	4.9	47.9
CN(C)c1nc(N)nc(CSc2nnnn2-c2ccccc2)n1	0.8	-1.6	52.2*	0.5	1.7	17.2
CC1Cc2ccccc2N1C(=O)CSc1nnc2n1C(C)(C)Cc1ccccc1-2 (stereo not given)	0.4	-5.5	73.9*	0.3	-1.8	56.3*
Cc1csc2ncc(C(=O)NC(C)c3ccccc3)c(=O)n12 (stereo not given)	1.4	-8.1	48.3	0.5	1.6	-36.2
O=S(=O)(c1ccccc1)N1C2CCC1CC(O)(c1cccnc1)C2 (stereo not given)	1.1	-10.5	3.8	1	2.7	-8.5
COc1ccc(/C=C/C(=O)N/C(=C\c2ccco2)C(=O)NCCc2nc3ccccc3[nH]2)cc1	.	-2.2	.	.	5.3	.
Cc1cccc2cc(COC(=O)c3ccccn3)c(=O)[nH]c12	1	-9.8	0.1	1	-0.5	0.9
Cc1oc(-c2ccc3c(c2)OCCO3)cc1C(=O)O	0.3	14.5	88.1*	0.1	-4.4	72.0*
CC1CCN(S(=O)(=O)c2cc(Br)cc(C(=O)NC3=NCCS3)c2)CC1	0.6	-3.5	67.8*	0.3	-4.2	45.0
O=C(CCN1CCC(c2ccccc2)C1)c1ccc2c(c1)OCCO2 (stereo not given)	1.3	13.9	-5.0	1.1	-0.6	-30.0
Cc1cc2c(c(=O)o1)C(CC(C)C)C(C#N)=C(N)O2 (stereo not given)	0.4	-1.9	24.1	0.8	-4.7	63.0*
CCCC(=O)Nc1nc(-c2ccc3c(c2)CCN3S(C)(=O)=O)cs1	0.8	.	32.2	0.7	.	16.1
CCN(CC)S(=O)(=O)c1cccc(C(=O)OCC(=O)Nc2ccccc2OC(F)F)c1	0.1	5.2	84.3*	0.2	-1.9	88.1*
CCCOc1ccc(OCCSc2ncccn2)cc1	0.5	-21.2	47.2	0.5	0.2	50.1*
